Compounds with a hit are over-represented: about 3.2% of the library has one in this group of screens.
PfGluPho inh: PfG6PD enzyme inhibitors, primary screen, biochemical, fluorescence intensity, uHTS; AID 504690, 2011; PfGluPho enzyme, NADPH resazurin-diaphorase fluorescence; 350,000 compounds, 0.78% hits; glucose-6-phosphate dehydrogenase-6-phosphogluconolactonase (Plasmodium falciparum 3D7); inhibition, % at 20 µM;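 active = inhibition reaching at least a set limit at 20 µM in the primary screen, cut at about 59% in these data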;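 also: 0% = DMSO wells with substrate and 100% = DMSO wells lacking glucose-6-phosphate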
aDG glyco act: activators of alpha-DG glycosylation, primary screen, uHTS, Pro5-aDG cells, AlphaScreen. alpha-DG glycosylation AlphaScreen (IIH6); 0% Pro5, 100% B10-LARGE cell signal. activation, % at 10 µM. 360,000 compounds, 0.22% hits;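 active = activation of at least 8% versus controls, or a plate z-score of at least 8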;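 also: Pro5 are CHO cells carrying HIG-tagged alpha-DG that lacks glycosylation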
H9c2 protect: cardioprotection against H2O2-induced cell death, primary screen, uHTS, H9c2 cells, ATPLite luminescence. H9c2 cardiomyocytes, H2O2 injury protection, 2 h. protection from H2O2 cell death, % at 20 µM. 360,000 compounds, 0.63% hits;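 active = compounds giving at least 50% protection of heart cells from peroxide-induced death in the single-dose screen, raw or plate-pattern-corrected value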;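 also: 0% = DMSO wells with peroxide and 100% = DMSO wells without peroxide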
FAS-TE inh: FAS thioesterase domain inhibitors, primary screen, biochemical, fluorescence intensity, uHTS; Fatty acid synthase (Homo sapiens), P49327; recombinant FAS-TE, OMFH fluorogenic substrate, fluorescence endpoint; inhibition, % at 15 µM; 360,000 compounds, 0.67% hits; AID 602261, 2012;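 active = compounds whose normalised, plate-corrected inhibition of enzyme fluorescence in the single-dose primary screen is 50% or more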;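 also: 0% = DMSO with enzyme and 100% = substrate without enzyme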
CRFR2-BP antag: antagonists of CRF-BP/CRF-R2 complex, primary screen, cell-based, HEK293, calcium dye fluorescence, uHTS | CRF-induced calcium fluorescence | inhibition, % at 11.8 µM | 350,000 compounds, 0.59% hits;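 active = inhibition of the ligand-induced calcium signal above about 50% at the single tested concentration, limit read from the data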
CRFR2-BP ag: agonists of CRF-BP/CRF-R2 complex, primary screen, cell-based, HEK293, calcium dye fluorescence, uHTS; CRF-binding protein / CRF receptor 2 complex (human); calcium dye fluorescence (FLIPR); percent of saturating CRF peptide response; activation, % at 13.2 µM; 350,000 compounds, 0.46% hits;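 active = activation of at least 50%, plus an integration ratio under a set limit after plate pattern correction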;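 also: plate controls were neutral control wells without compound for no effect and CRF at EC100 for full effect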
Active calls of the source: *.

For O=C(Nc1ccc(N2CCCC2)cc1)C(Cl)c1ccccc1 (stereo unspecified) the results were PfGluPho inh 87.6*, aDG glyco act 0.0, H9c2 protect -14.0, FAS-TE inh -5.7, CRFR2-BP antag 8.0 and CRFR2-BP ag -0.8.
Screening O=C(CCCOc1cccc(Br)c1)NC1CCC(O)CC1 (stereo unspecified) returned PfGluPho inh -6.8, aDG glyco act -0.1, H9c2 protect 3.1, FAS-TE inh -4.1, CRFR2-BP antag 15.9 and CRFR2-BP ag -2.0.
Screening C[C@H](NC(=O)c1nc[nH]c1C(=O)N(C)Cc1ccccc1)c1ccccc1 returned PfGluPho inh -2.9, aDG glyco act 0.3, H9c2 protect 0.9, FAS-TE inh -4.2, CRFR2-BP antag -6.2 and CRFR2-BP ag 0.4.
Screening Cc1cc(C)cc(-n2c(C)cc(C(=S)N3CCOCC3)c2C)c1 returned PfGluPho inh 18.8, aDG glyco act 0.2, H9c2 protect 3.2, FAS-TE inh 9.2, CRFR2-BP antag 56.8* and CRFR2-BP ag -1.8.
Screening CCN(CC)S(=O)(=O)c1ccc(N/N=C/c2ccc(O)cc2O)nc1 returned PfGluPho inh -9.8, aDG glyco act 0.7, H9c2 protect 78.4*, FAS-TE inh 1.5, CRFR2-BP antag -14.8 and CRFR2-BP ag 0.7.
For NC(=O)c1ccsc1NC(=O)c1ccc([N+](=O)[O-])o1 the results were PfGluPho inh 15.3, aDG glyco act 0.3, H9c2 protect 77.9*, FAS-TE inh 6.3, CRFR2-BP antag -1.6 and CRFR2-BP ag 5.8.
`Cn1c(=N)n(CC(=O)c2ccc(Cl)c(Cl)c2)c2ccccc21` gave PfGluPho inh 29.5, aDG glyco act 7.4*, H9c2 protect -20.6, FAS-TE inh 6.1, CRFR2-BP antag -8.6 and CRFR2-BP ag 0.7.
For Cc1ccc(Cn2c([N+](=O)[O-])cnc2C)cc1 the results were PfGluPho inh -0.3, aDG glyco act 0.0, H9c2 protect -3.4, FAS-TE inh -7.9, CRFR2-BP antag 28.1 and CRFR2-BP ag -0.3.
Screening OC(COCC(F)(F)C(F)(F)C(F)(F)C(F)F)Cn1c2ccc(Cl)cc2c2cc(Cl)ccc21 (stereo unspecified) returned PfGluPho inh 24.8, aDG glyco act 1.7, H9c2 protect -20.1, FAS-TE inh 56.0*, CRFR2-BP antag -11.1 and CRFR2-BP ag 9.0.
`O=C(COC(=O)c1ccc(O)cc1)Nc1ccccc1[N+](=O)[O-]` gave PfGluPho inh -11.8, aDG glyco act -0.4, H9c2 protect -1.3, FAS-TE inh -1.8, CRFR2-BP antag 5.0 and CRFR2-BP ag -1.1.
Screening O=C(c1nn2c(C(F)(F)F)cc(-c3ccccc3)nc2c1Cl)N1CCN2CCCC2C1 (stereo unspecified) returned PfGluPho inh -5.3, aDG glyco act -0.2, H9c2 protect -1.1, FAS-TE inh 0.0, CRFR2-BP antag -5.2 and CRFR2-BP ag -0.8.
Screening O=C(CN1C(=O)c2ccccc2C1=O)Nc1ccccc1 returned PfGluPho inh -4.7, aDG glyco act 0.4, H9c2 protect 0.1, FAS-TE inh -1.4, CRFR2-BP antag 18.5 and CRFR2-BP ag 0.1.
CCOC(=O)c1cnc2ccc(OC)cc2c1Nc1ccc2c(c1)OCCO2 was read as PfGluPho inh 50.6, aDG glyco act -0.2, H9c2 protect -21.6, FAS-TE inh 21.4, CRFR2-BP antag -11.6 and CRFR2-BP ag -1.4.

Screening results: PubChem, Sanford-Burnham Center for Chemical Genomics
